Measured values reported in PubChem BioAssay (EPA / NIEHS).
Records with an inconclusive call do not appear. The source made the active and inactive calls. Rule for the calls, unless noted: active = hit-call score of the fitted dose curve at least 0.9, where 1 is the maximum; inconclusive = response in the unintended direction; inactive = score below 0.9.

Columns and labels:
[1] = TOX21_p53_BLA_p2_viability: Viability Assessment in the Tox21 HCT-116 p53 Agonism Beta-lactamase Assay, Phase 2 (AID 2283591);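 note: actives lower the ATP signal meaning cytotoxicity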
Summary of the method: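 HCT-116 p53-bla cells (4000/well) rested 5 h at 37C, then received compounds in DMSO (217-fold dilution) for 16 h at 37C, 5% CO2. After the CCF4 read, CellTiter-Glo was added; ATP luminescence was read after 30 min at room temperature.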

[2] = TOX21_p53_BLA_p3_viability: Viability Assessment in the Tox21 HCT-116 p53 Agonism Beta-lactamase Assay, Phase 3 (AID 2283593);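 note: cells exposed to compound for 16 h before reading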
Summary of the method: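 HCT-116 cells (4000/well) rested 5 h at 37C, then got DMSO compounds by pin tool (217-fold dilution) for 16 h at 37C, 5% CO2. After the bla read, CellTiter-Glo was added and luminescence read at 30 min, room temperature.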

[3] = biological target: Cellular tumor antigen p53 (Homo sapiens) (UniProt P04637); experiment: TOX21_p53_BLA_p3_ratio: Tox21 HCT-116 p53 Agonism Beta-lactamase Assay, Ratio, Phase 3 (AID 2283596)
Chain of Cellular tumor antigen p53 (Homo sapiens) (P04637 whole entry, looked up): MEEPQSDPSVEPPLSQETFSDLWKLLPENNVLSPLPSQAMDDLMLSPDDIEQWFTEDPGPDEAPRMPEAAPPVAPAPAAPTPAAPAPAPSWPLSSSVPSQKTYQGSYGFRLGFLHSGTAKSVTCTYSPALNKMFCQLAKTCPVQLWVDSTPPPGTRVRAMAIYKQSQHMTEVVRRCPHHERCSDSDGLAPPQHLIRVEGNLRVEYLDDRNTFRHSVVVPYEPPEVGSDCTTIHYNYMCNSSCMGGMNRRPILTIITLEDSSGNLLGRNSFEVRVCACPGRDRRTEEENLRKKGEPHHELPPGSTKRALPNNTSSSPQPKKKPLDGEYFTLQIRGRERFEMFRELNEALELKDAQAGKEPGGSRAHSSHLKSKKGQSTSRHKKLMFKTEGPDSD
Summary of the method: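 Cells were seeded at 4000/well, rested 5 h at 37C, then dosed with DMSO compound solutions (217-fold dilution) for 16 h. CCF4-AM substrate was loaded for 2 h at room temperature, and the 460/530 nm emission ratio was fitted for gain of signal versus DMSO.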

[4] = biological target: Cellular tumor antigen p53 (Homo sapiens) (UniProt P04637); experiment: TOX21_p53_BLA_p5_ratio: Tox21 HCT-116 p53 Agonism Beta-lactamase Assay, Ratio, Phase 5 (AID 2283599)
Summary of the method: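 HCT-116 cells carrying a p53-inducible beta-lactamase reporter were seeded at 4000 cells/well and dosed after 5 h with compound in DMSO (217-fold dilution). After 16 h at 37C, CCF4-AM substrate was added for 2 h, and the 460/530 nm emission ratio was scored as gain-of-signal versus DMSO.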

[5] = TOX21_p53_BLA_p5_viability: Viability Assessment in the Tox21 HCT-116 p53 Agonism Beta-lactamase Assay, Phase 5 (AID 2283600)
Summary of the method: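 Decreased CellTiter-Glo luminescence denotes lost viability. Exposure: 16 h at 37C, 5% CO2, with compounds from DMSO stocks diluted 217-fold in wells of 4000 cells.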

[6] = biological target: Cellular tumor antigen p53 (Homo sapiens) (UniProt P04637); experiment: TOX21_p53_BLA_p4_ratio: Tox21 HCT-116 p53 Agonism Beta-lactamase Assay, Ratio, Phase 4 (AID 2283601)
Summary of the method: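 HCT116 cells carrying an inducible beta-lactamase reporter were plated at 4000 cells/well, rested 5 h, then exposed to compounds in DMSO (217-fold dilution) for 16 h at 37C. CCF4-AM substrate was loaded 2 h at room temperature; 460/530 nm emission ratio scored gain-of-signal versus DMSO.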

PGR (gene 5241) [7] = biological target: PGR (gene 5241) (UniProt P06401); experiment: TOX21_PR_BLA_Followup_Antagonist_ratio: Tox21 HEK293 Progesterone Receptor (PR) Antagonism Beta-lactamase Follow-Up Assay, Ratio (AID 2283934);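 note: PR-UAS-bla HEK293T cells stimulated with 1 nM R5020 agonist for 16 hr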
Chain of PGR (gene 5241) (P06401 whole entry, looked up): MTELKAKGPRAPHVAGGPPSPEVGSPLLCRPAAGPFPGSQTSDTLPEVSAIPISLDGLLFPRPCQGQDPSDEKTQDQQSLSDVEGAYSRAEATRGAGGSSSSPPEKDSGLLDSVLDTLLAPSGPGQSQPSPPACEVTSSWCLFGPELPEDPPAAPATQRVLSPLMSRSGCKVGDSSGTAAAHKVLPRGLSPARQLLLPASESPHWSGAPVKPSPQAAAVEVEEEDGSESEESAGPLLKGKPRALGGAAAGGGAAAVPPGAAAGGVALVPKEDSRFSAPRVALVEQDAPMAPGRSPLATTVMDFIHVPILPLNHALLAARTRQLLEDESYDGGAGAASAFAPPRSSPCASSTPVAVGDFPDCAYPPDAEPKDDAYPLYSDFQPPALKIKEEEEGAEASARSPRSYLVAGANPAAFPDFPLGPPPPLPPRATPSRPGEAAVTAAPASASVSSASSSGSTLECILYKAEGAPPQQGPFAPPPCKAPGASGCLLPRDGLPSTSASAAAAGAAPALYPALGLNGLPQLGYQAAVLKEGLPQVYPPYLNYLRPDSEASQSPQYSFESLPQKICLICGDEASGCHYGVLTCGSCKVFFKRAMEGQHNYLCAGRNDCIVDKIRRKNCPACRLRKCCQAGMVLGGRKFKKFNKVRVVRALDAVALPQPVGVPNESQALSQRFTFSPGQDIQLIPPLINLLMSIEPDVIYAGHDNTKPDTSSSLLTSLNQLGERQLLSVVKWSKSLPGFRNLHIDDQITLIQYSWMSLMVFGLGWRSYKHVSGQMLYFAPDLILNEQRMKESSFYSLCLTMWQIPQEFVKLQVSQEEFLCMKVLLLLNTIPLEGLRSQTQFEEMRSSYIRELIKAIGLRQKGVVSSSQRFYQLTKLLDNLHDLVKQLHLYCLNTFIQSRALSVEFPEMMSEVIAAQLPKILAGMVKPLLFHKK
Summary of the method: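 Cells are plated, rested 6 hr, then dosed with test compound in DMSO and challenged with 1 nM promegestone. After 16 hr incubation, substrate loading for 2 h at room temperature precedes fluorescence reading; viability is measured in the same wells.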

[8] = TOX21_PR_BLA_Followup_Agonist_viability: Viability Assessment in the Tox21 HEK293 Progesterone Receptor (PR) Agonism Beta-lactamase Follow-Up Assay (AID 2283935);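 note: signal loss means lower viability so actives are cytotoxic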
Summary of the method: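 Cells were plated in medium with 2% charcoal-stripped FBS and rested 6 hr. Compounds in DMSO were then added for 16 hr at 37C, followed by the FRET substrate step and CellTiter-Glo luminescence after 30 min.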

PGR (gene 5241) [9] = biological target: PGR (gene 5241) (UniProt P06401); experiment: TOX21_PR_LUC_Followup_Antagonist: Tox21 HEK293 Progesterone Receptor (PR) Antagonism Luciferase Follow-Up Assay (AID 2283938);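 note: curve fitted upward as signal gain over DMSO baseline despite antagonist label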
Summary of the method: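 HEK293-PR-A-luc cells, 3,000/well, preincubated 5 h at 37C before compound addition in DMSO; 16 h compound exposure at 37C. ONE-Glo luciferase luminescence read after 30 min at room temperature, fitted relative to DMSO baseline.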

[10] = TOX21_PR_LUC_Followup_Antagonist_viability: Viability Assessment in the Tox21 HEK293 Progesterone Receptor (PR) Antagonism Luciferase Follow-Up Assay (AID 2283940)
Summary of the method: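 HEK293-PR-A-luc, 3,000 cells/well; 5 h at 37C/0% CO2; compound pin transfer; 16 h incubation; CellTiter-Glo ATP luminescence, signal loss = cytotoxicity.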

[11] = TOX21_PR_LUC_Followup_Agonist_viability: Viability Assessment in the Tox21 HEK293 Progesterone Receptor (PR) Agonism Luciferase Follow-Up Assay (AID 2283941);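 note: loss of signal means cytotoxicity so actives lower viability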
Summary of the method: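 Multiplexed viability endpoint of the PR agonist luciferase follow-up: HEK293-PR-A-luc cells treated 16 h at 37C, with viability scored as decrease in CellTiter-Glo ATP signal.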

[12] = TOX21_p53_BLA_p4_viability: Viability Assessment in the Tox21 HCT-116 p53 Agonism Beta-lactamase Assay, Phase 4 (AID 2283597);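 note: hits lower the luminescence signal meaning cytotoxicity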
Summary of the method: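 4000 HCT116 cells per well; 5 h attachment; compounds from DMSO, 217-fold dilution; 16 h at 37C. Then CCF4-AM, 2 h RT, followed by CellTiter-Glo, 30 min RT, luminescence. Decrease = cytotoxicity.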

[13] = CCTE_Harrill_HTTr_Viability_MCF7: CCTE's 6-hour Cell Viability Assessment for the High-Throughput Transcriptomics (HTTr) Platform, in MCF-7 cells cultured in DMEM + 10% fetal bovine serum, Harrill Lab (AID 2284010; active = hit-call score of the fitted dose curve at least 0.9, where 1 is the maximum; inactive = score below 0.9)
Summary of the method: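 Read-out is propidium iodide gain of signal by high-content imaging, reflecting membrane integrity loss. Measurements are taken 6 h after dosing, eight concentrations per chemical, with DMSO serving as baseline for bidirectional curve fitting.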

[14] = CCTE_Harrill_HTTr_Apoptosis_MCF7: CCTE's 6-hour Apoptosis Assessment for the High-Throughput Transcriptomics (HTTr) Platform, in MCF-7 cells cultured in DMEM + 10% fetal bovine serum, Harrill Lab (AID 2284011; active = hit-call score of the fitted dose curve at least 0.9, where 1 is the maximum; inactive = score below 0.9)
Summary of the method: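 MCF-7 cells in DMEM + 10% FBS exposed 6 h to chemicals over an eight-point dilution series. Caspase-3/7 activation imaged by high-content CellEvent Green staining; fitted bidirectionally versus DMSO.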

[15] = CCTE_Harrill_HTTr_CellCount_MCF7: CCTE's Cell Proliferation Assessment for the High-Throughput Transcriptomics (HTTr) Platform, Harrill Lab (AID 2284012);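 note: cells exposed to compound for six hours; intended direction is loss of nuclei count meaning fewer cells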
Summary of the method: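 Cell count served as viability reporter: loss of Hoechst-stained nuclei, counted by high content imaging, marks decreased growth or survival. Exposure was 6 h in MCF-7 cells across eight concentrations, with DMSO as baseline.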

Measured: AC50

Nc1ccccc1S(=O)(=O)c1ccccc1
inactive: [1] | [2] | [3] | [4] | [5] | [6] | PGR (gene 5241) [7] | [8] | PGR (gene 5241) [9] | [10] | [11]

COc1ccccc1OCC(O)CN1CCN(CC(=O)Nc2c(C)cccc2C)CC1 (centres undefined)
inactive: [1] | [2] | [3] | [12] | [6]

CCN(CC)C(=O)N1CCN(C)CC1
inactive: [1] | [2] | [3] | [12] | [6]

Cc1cccc2nccnc12
inactive: [1] | [2] | [3] | [4] | [6]

COCC(=O)Nc1c(I)c(C(=O)NCC(O)CO)c(I)c(C(=O)N(C)CC(O)CO)c1I (centres undefined)
inactive: [1] | [2] | [3] | [5] | [6]

C1CCCC1
inactive: [1] | [2] | [3] | [4] | [5] | [6]

Brc1c(NC2=NCCN2)ccc2nccnc12
inactive: [1] | [2] | [3] | [4] | [5] | [6]

CCCCOc1cc(C(=O)NCCN(CC)CC)c2ccccc2n1
inactive: [1] | [2] | [3] | [12] | [6]

COC(OC)OC
inactive: [1] | [2] | [3] | [6]

OC[C@H]1O[C@H](O[C@H]2O[C@H](CO)[C@@H](O)[C@H](O)[C@H]2O)[C@H](O)[C@@H](O)[C@@H]1O
inactive: [1] | [2] | [3] | [4] | [5]

CC1CC(=O)NN=C1c1ccc(NCC(C)(C)NCC(O)COc2cc(Cl)ccc2C#N)cc1 (centres undefined)
inactive: [1] | [2] | [3] | [12] | [6]

CCC[C@H](N[C@@H](C)C(=O)N1[C@H](C(=O)O)C[C@@H]2CCCC[C@@H]21)C(=O)OCC
inactive: [1] | [2] | [3] | [5] | [6] | [13] | [14] | [15]

CCC(COC(=O)CCS)(COC(=O)CCS)COC(=O)CCS
active: [3] 72.1 µM
inactive: [1] | [2] | [5]
